Laboratory results as given in PubChem BioAssay AID2782 (National Center for Advancing Translational Sciences (NCATS), 2010).
Results filed as inconclusive are left out. The source made the active and inactive calls. Calls come from the whole dose curve; as a rule, active = well fitted inhibition curve with a large enough effect in the polarisation, with a control signal flat (not every such curve was filed as active); inconclusive = small, poorly fitted or top-dose-only effect, or effect the other way, or a change in a side signal; inactive = no such curve, though single readings can be large or run the other way; the % refers to the polarisation.
% is set by controls: 0 for no effect and ±100 for the full control effect; potency is the fitted concentration of half-maximal effect.

Test: Confirmation of Inhibitors Targeting the Menin-MLL Interaction in MLL Related Leukemias: Competition With Texas Red Labeled MLL-derived Mutant Peptide
Details: fluorescence polarization, Texas Red MLL peptide displacement; series mostly up to 94.6 µM; FP change, negative = inhibition: at the top concentration
Procedure, shortened: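 Hits from the primary screen were retested: compounds were incubated 1 hr at ambient with 200 nM menin, 50 nM Texas Red mutant peptide and 25 nM fluorescein wild-type peptide (Tris pH 7.5, BSA-supplemented buffer), then fluorescence polarization was read.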
With `O=C(Nc1cc(Br)ccc1O)c1cc(-c2ccccc2)on1` the Potency was 20 µM (active). For `CCC(c1nnnn1Cc1ccc(F)cc1)N1CCN(C2CCCCC2)CC1` (stereo not drawn), the Potency was 35.5 µM (active). For `NS(=O)(=O)c1ccc(NC(=O)c2ccc(S(=O)(=O)N3CCc4ccccc43)cc2)cc1`, the Potency was 20 µM (active). In the case of `O=c1cc(O)c2ccccc2n1Cc1ccccc1F`, the “FP change, negative = inhibition” value is reported as -12.4% (inactive). In the case of `O=C(/C=C/c1ccccc1)Nc1nnc(SCC(=O)c2ccc3ccccc3c2)s1`, the Potency is reported as 17.8 µM (active). For `CCc1nnc(NC(=O)C2(C)COC(c3ccc(OC)cc3)OC2)s1` (stereo not drawn), the “FP change, negative = inhibition” value was 12.7% (inactive). For `Cn1c(=O)[nH]c(=O)c2c1nc(Br)n2CCSc1nc2ccccc2o1`, the “FP change, negative = inhibition” value was -7.1% [at 288 µM] (inactive). For `COc1ccc(NC(=O)N2CC[C@@]3(CCCN(C(=O)c4csnn4)C3)C2)cc1`, the “FP change, negative = inhibition” value was 17.4% (inactive). For `Cc1ccc(NC(=O)C(C)N2C(=O)c3ccccc3C2=O)c(C)c1` (stereo not drawn), the “FP change, negative = inhibition” value was 11.7% (inactive). In the case of `Cc1cnc(NC(=O)C2C(=O)c3ccccc3S(=O)(=O)N2C)s1` (stereo not drawn), the “FP change, negative = inhibition” value is reported as 8.84% [at 288 µM] (inactive). For `CCOC(=O)C1CCN(CC(O)COCc2ccccc2)CC1` (stereo not drawn), the “FP change, negative = inhibition” value was -20% [at 288 µM] (inactive). In the case of `O=C(c1cc2c(=O)n3ccccc3nc2s1)N1CCOCC1`, the “FP change, negative = inhibition” value is reported as -18.6% [at 288 µM] (inactive). For `COc1ccccc1C(=O)Nc1ccnn1C1CCN(CC2CC=CCC2)CC1` (stereo not drawn), the Potency was 126 µM (active). In the case of `Cc1ccc(C)n1-c1ccc(N(C)C)cc1`, the “FP change, negative = inhibition” value is reported as -2.7% (inactive). With `Cc1nc(C)c(-c2ccc(SCc3ccccc3F)nn2)s1` the “FP change, negative = inhibition” value was 20.8% (inactive). With `Cc1ccc(NS(=O)(=O)c2csc(C(N)=O)c2)cc1C` the “FP change, negative = inhibition” value was 4.48% [at 288 µM] (inactive). In the case of `O=C(CN1C(=O)/C(=C/c2cccc(Br)c2)SC1=S)NC1=NCCS1`, the Potency is reported as 17.8 µM (active). For `O=C(CSc1nnc(-c2c[nH]c3ccccc23)o1)c1ccc(-c2ccccc2)cc1`, the Potency was 35.5 µM (active).
